The source of these data is paper PMC7862700, “An all-to-all approach to the identification of sequence-specific readers for epigenetic DNA modifications on cytosine”.

What all share (assay): DAPPL (digital affinity profiling via proximity ligation, sequencing); 10 mM Tris-HCl pH 7.5, 50 mM NaCl, 1 mM DTT, 4% glycerol, room temperature, 30 min; GST-TFs on glutathione beads, 16-mer random dsDNA library, 0.1% formaldehyde crosslink after washing; high values mean tight binding
Settings in all cases: protein: recombinant; tags: N-terminal GST; dsDNA, one strand shown

In one test the target is ELF1 (Homo sapiens, UniProt P32519 1-619). The procedure, abridged: (§1)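 Human transcription factors were made in yeast as GST fusions, captured on glutathione beads and barcoded with DNA. With a tag-only sample included, the pool was incubated with 200 nmole of a random double-stranded 16-mer DNA library in Tris/NaCl/DTT/glycerol buffer at room temperature for 30 min, then crosslinked with 0.1% formaldehyde after washing, ligated by proximity, amplified and sequenced. For binding signal, each hexamer's read frequency for a factor is divided by its frequency for the tag-only sample.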
Sequence of ELF1 (P32519 whole entry, the tested form may be a part): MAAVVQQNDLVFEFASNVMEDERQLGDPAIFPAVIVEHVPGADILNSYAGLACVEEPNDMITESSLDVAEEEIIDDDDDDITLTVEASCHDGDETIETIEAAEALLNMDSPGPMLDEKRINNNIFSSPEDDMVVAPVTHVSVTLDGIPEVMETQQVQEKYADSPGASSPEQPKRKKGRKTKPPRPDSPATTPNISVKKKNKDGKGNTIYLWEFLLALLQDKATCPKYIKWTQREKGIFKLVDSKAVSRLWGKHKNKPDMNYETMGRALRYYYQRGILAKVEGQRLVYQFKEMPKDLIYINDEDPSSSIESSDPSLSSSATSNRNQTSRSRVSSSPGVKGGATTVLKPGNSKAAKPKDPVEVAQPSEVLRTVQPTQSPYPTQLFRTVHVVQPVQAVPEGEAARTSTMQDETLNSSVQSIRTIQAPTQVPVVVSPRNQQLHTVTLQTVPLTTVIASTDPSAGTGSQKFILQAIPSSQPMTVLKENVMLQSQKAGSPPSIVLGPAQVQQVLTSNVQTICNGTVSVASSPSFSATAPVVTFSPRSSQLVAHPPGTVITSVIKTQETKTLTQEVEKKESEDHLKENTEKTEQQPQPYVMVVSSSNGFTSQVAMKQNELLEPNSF

Another test deals with T1, EHF (Homo sapiens, UniProt Q9NZC4 1-300).
T1 sequence: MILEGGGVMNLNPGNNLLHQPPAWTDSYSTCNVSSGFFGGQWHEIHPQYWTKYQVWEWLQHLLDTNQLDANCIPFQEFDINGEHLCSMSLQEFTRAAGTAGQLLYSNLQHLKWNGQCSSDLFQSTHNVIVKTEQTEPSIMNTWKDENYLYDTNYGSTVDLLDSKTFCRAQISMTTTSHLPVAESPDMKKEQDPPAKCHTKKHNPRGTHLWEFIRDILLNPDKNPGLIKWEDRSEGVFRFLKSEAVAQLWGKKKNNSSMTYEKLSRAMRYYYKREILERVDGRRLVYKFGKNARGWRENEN
The procedure, abridged: as §1

The target in the next test is SPIB (Homo sapiens, UniProt Q01892 1-262). A digest of the protocol:
as §1

For another test, the target named is T2, SPIC (Homo sapiens, UniProt Q8N5J4 1-248).
T2 sequence: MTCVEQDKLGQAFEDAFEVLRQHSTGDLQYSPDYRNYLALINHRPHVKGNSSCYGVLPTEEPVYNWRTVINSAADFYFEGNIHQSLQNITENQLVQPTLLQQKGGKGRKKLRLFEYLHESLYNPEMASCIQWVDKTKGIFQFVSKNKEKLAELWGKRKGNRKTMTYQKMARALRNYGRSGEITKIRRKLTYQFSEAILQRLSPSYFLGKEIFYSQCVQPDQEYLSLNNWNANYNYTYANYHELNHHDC
A digest of the protocol: as §1

The target in a further test is ELF4 (Homo sapiens, UniProt Q99607 1-663). A digest of the protocol:
as §1

For the next test, the target named is T3, ELK4 (Homo sapiens, UniProt P28324-2 1-405).
T3 sequence: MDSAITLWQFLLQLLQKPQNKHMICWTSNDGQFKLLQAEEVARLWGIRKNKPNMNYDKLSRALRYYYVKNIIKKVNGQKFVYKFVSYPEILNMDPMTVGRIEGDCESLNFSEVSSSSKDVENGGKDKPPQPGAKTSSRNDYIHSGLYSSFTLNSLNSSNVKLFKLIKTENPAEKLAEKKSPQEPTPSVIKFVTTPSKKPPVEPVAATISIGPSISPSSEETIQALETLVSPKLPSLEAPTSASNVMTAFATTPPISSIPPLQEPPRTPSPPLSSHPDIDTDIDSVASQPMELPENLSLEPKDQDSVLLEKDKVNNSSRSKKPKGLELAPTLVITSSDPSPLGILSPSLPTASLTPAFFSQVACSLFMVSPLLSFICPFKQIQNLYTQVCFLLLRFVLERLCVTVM
A digest of the protocol:
as §1

The target of a further test is T4, ERF (Homo sapiens, UniProt P50548 1-548).
T4 sequence: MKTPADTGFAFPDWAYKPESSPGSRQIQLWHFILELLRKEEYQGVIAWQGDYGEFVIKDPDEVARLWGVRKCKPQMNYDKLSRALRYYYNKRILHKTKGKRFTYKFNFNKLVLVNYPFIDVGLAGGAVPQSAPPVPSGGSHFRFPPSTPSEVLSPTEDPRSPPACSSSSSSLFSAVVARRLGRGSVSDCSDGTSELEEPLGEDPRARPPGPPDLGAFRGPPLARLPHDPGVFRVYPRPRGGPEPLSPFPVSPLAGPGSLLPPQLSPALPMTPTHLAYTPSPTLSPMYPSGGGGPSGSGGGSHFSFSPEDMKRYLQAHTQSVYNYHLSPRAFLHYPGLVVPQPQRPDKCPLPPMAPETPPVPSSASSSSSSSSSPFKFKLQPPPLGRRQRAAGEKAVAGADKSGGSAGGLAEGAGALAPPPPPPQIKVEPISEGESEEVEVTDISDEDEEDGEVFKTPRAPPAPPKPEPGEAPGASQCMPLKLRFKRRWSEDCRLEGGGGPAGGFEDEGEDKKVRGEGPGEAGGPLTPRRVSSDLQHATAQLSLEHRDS
A digest of the protocol:
as §1

A further test has as its target T5, ETV7 (Homo sapiens, UniProt Q9Y603 1-341).
T5 sequence: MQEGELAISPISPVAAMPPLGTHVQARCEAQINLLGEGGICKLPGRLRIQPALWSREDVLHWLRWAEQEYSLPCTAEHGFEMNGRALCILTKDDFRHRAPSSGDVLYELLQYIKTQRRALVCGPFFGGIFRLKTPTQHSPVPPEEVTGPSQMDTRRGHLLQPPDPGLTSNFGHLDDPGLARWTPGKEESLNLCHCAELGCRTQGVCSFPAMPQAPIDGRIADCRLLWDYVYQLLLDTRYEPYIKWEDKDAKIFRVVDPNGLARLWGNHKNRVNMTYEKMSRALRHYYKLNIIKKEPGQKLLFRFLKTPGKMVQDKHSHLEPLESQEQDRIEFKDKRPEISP
The procedure, abridged: as §1

A further test has as its target ETV6 (Homo sapiens, UniProt P41212 1-452). A digest of the protocol:
as §1

The next test addresses T6, ELK1 (Homo sapiens, UniProt P19419 1-428).
T6 sequence: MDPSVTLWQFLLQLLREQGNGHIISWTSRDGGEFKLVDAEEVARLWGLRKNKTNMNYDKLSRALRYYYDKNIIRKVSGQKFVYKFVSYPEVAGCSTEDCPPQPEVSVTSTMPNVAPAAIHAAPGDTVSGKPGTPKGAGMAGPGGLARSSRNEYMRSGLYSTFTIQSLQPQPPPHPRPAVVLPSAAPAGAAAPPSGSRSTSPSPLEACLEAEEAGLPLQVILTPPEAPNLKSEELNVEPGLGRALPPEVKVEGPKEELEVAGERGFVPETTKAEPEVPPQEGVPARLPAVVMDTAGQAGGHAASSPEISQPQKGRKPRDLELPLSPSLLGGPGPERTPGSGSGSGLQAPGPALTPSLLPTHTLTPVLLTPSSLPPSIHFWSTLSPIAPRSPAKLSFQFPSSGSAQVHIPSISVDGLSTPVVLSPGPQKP
A digest of the protocol: as §1

For another test, the target named is T7, ELK3 (Homo sapiens, UniProt P41970 1-407).
T7 sequence: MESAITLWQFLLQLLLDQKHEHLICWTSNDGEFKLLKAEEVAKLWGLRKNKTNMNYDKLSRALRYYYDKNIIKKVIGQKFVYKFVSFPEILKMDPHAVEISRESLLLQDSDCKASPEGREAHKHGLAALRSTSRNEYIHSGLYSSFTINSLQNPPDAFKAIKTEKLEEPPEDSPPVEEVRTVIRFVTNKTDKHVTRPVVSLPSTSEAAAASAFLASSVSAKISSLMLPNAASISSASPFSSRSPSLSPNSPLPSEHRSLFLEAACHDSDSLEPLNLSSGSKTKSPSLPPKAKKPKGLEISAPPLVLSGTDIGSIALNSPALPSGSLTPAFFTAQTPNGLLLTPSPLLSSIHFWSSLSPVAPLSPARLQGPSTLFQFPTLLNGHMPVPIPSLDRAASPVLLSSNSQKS
The procedure, abridged: as §1

Another test has as its target T8, ELF3 (Homo sapiens, UniProt P78545 1-371).
T8 sequence: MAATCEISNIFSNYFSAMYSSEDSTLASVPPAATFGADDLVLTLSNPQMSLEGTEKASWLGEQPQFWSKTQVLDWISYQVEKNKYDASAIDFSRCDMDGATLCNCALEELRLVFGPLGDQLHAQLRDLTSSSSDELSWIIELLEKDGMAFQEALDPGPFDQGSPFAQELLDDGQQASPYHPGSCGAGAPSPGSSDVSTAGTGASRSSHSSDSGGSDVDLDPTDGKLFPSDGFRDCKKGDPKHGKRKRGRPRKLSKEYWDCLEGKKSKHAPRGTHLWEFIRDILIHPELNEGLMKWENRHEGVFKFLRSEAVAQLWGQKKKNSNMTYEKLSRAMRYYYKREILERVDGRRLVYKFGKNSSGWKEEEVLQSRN
A digest of the protocol: as §1

Another test concerns the target T9, ETV3L (Homo sapiens, UniProt Q6ZN32 1-361).
T9 sequence: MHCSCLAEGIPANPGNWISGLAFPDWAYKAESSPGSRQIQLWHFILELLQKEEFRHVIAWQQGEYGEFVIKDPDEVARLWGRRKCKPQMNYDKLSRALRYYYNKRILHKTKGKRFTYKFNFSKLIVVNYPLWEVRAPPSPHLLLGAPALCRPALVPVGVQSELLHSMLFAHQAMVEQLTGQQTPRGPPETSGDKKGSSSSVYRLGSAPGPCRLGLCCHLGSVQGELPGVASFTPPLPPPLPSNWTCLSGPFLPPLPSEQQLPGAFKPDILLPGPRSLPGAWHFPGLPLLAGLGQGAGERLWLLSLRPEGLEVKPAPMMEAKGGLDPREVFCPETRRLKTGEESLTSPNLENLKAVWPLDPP
The procedure, abridged:
as §1

Sequence of ELF4 (Q99607 whole entry): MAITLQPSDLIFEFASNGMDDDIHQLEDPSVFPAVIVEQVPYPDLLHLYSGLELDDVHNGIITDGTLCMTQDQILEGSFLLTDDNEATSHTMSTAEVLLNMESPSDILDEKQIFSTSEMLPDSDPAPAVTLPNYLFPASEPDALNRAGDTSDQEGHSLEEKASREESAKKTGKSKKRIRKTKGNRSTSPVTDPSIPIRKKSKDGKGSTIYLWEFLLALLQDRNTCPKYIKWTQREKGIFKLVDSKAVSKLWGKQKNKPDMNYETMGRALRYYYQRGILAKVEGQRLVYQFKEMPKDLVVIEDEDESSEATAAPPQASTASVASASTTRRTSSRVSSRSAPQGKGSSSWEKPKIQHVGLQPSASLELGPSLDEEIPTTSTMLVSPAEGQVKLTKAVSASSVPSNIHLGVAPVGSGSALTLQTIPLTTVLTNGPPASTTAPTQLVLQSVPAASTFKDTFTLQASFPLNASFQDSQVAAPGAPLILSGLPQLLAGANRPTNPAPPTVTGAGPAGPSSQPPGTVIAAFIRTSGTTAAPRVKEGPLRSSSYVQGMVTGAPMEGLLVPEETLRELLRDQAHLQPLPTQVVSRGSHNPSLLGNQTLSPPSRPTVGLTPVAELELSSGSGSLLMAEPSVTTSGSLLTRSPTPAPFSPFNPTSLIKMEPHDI
Sequence of SPIB (Q01892 whole entry): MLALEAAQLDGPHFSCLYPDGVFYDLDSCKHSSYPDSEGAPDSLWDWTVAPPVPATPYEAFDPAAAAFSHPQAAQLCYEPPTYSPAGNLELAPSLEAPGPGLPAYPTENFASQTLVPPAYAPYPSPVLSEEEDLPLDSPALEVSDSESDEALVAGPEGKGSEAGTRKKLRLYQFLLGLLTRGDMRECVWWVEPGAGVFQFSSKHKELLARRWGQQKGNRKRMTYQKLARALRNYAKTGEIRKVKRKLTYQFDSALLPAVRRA
Sequence of ETV6 (P41212 whole entry): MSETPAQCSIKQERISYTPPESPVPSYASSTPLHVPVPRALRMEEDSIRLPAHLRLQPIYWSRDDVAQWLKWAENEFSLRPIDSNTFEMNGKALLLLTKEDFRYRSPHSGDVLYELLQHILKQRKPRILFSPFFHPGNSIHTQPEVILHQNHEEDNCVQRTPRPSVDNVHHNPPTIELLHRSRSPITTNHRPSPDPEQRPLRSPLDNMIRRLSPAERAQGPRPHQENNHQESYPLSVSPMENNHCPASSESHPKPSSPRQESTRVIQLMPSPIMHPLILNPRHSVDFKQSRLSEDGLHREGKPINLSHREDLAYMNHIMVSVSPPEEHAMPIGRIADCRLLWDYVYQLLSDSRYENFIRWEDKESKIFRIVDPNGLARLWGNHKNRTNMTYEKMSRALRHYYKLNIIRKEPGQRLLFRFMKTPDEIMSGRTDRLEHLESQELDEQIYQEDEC

As for TAGTTG, the binding signal is 1.01 fold enrichment (6-mer frequency, TF over GST control) with ELF1; 1.01 fold enrichment (6-mer frequency, TF over GST control) with EHF; 1.02 fold enrichment (6-mer frequency, TF over GST control) with SPIB; 1 fold enrichment (6-mer frequency, TF over GST control) in the test with SPIC; 1.01 fold enrichment (6-mer frequency, TF over GST control) with ELF4; 1.18 fold enrichment (6-mer frequency, TF over GST control) with ELK4. The binding signal in the test with ERF was 1.07 fold enrichment (6-mer frequency, TF over GST control); with ETV7, 1.02 fold enrichment (6-mer frequency, TF over GST control); with ETV6 it was 1.01 fold enrichment (6-mer frequency, TF over GST control).
Regarding CGCTAA, the binding signal was 1.05 fold enrichment (6-mer frequency, TF over GST control) with ELK1; 1 fold enrichment (6-mer frequency, TF over GST control) with ELK3; 1 fold enrichment (6-mer frequency, TF over GST control) in the test with ELF3; 1 fold enrichment (6-mer frequency, TF over GST control) with ETV3L.
